# Assay outcomes deposited in PubChem by several laboratories.
# iPSC survival up: enhancers of single-cell hiPSC survival, primary screen, ATPlite luminescence; 100% = ROCK inhibitor wells, 0% = DMSO; survival enhancement, % at 20 µM; 360,000 tested, 0.044% active; in the data active = survival enhancement above about 18%;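 also: cells exposed to compounds for 16 hours before the ATP read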
# TMEM16A inh: TMEM16A chloride channel inhibitors, primary screen, cell-based, HTS. Anoctamin-1 (Mus musculus), Q8BHY3. normalized B-score (activity score, 25-100; higher = stronger inhibition) at 10 µM. 310,000 tested, 1.2% active. HEK293 TMEM16A/YFP iodide influx fluorescence, ionomycin;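 active = ratio plate-corrected score three or more library SD toward inhibition, starting fluorescence score within five deviations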;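 also: score derived from kinetic fluorescence span divided by baseline fluorescence per well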
# ANO1 activ: TMEM16A chloride channel activators or potentiators, primary screen, cell-based, HTS | Anoctamin-1 (Mus musculus), Q8BHY3 | HEK293 TMEM16A/YFP-H148Q/I152L, iodide quench fluorescence; hits give low values | B-score at 10 µM | 340,000 tested, 0.3% active | AID 623877, 2012;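 active = fluorescence-ratio B-score plate-corrected deviation score at least 3 library SD below zero, with starting fluorescence score within 5 deviations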;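 also: channel opened by trigger with iodide after compound preincubation; score built on the fluorescence ratio of max minus min over baseline; more negative score means more quench and so TMEM16A activation or potentiation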
# ABCB6 inh MLPCN: ABCB6 transporter inhibitors, primary screen, K562-ABCB6 cells, flow cytometry, MLPCN library | K562-ABCB6 porphyrin accumulation, 1 h; hits give low values | fluorescence ratio to DMSO, % at 10 µM | 360,000 tested, 0.19% active | AID 602162, 2011;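 active = fluorescence ratio to DMSO below 75%, the collection mean minus 3 SD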;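 also: signal is porphyrin accumulated inside mitochondria; 100% equals median channel fluorescence of DMSO control wells; lower ratio means ABCB6 inhibition with less porphyrin fluorescence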
# DAGLB inhibitor: DAGLB lipase inhibitors, primary screen, biochemical, fluorescence, HTS; HEK293T DAGLB membrane lysate, EnzChek fluorogenic substrate; inhibition, % at 5.17 µM; AID 504411, 2011; 340,000 tested, 0.059% active; in the data active = inhibition above about 34%;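 also: 0% = enzyme with vehicle and 100% = wells lacking enzyme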
# TMEM16A reconf: TMEM16A chloride channel inhibitors, confirmation, cell-based, re-confirmation; inhibition, % at 10 µM; shares compounds with TMEM16A inh; HEK293 TMEM16A/YFP-H148Q, iodide quench fluorescence; ionomycin added to raise cell calcium; 2,300 tested, 39% active;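 active = mean duplicate percent inhibition, scaled so buffer wells are 0 and the reference blocker 100, over three buffer SD above buffer mean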
# HEK293 Ca mobil: calcium mobilization in TMEM16A/YFP HEK293 cells, confirmation, counter-screen for TMEM16A inhibitor project. shares compounds with TMEM16A inh. Fluo4 calcium mobilization. calcium response (% of ionomycin), % at 10 µM. 2,300 tested, 2% active;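 active = duplicate-averaged calcium signal over 20% of the ionomycin maximum, relative to buffer baseline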;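 also: each well's signal is peak minus trough fluorescence divided by its pre-addition baseline; 0% = buffer wells and 100% = ionomycin wells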
# Parental YFP cnt: iodide YFP quench changes in parental YFP-HEK293, counter-screen for TMEM16A inhibitor project, cell-based. 2,300 tested, under 10 active. shares compounds with TMEM16A inh. YFP ratio F(max-min)/F0 at 10 µM. ionomycin;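 active = yellow fluorescent protein signal ratio exceeding the buffer control mean by over 5 SD of those controls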;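 also: ratio is mean of duplicate wells from kinetic YFP trace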
# ClC-1 inh: ClC-1 chloride channel inhibition, selectivity assay for TMEM16A inhibitor project, cell-based, voltage-dependent ClC-1. shares compounds with TMEM16A inh. ratio percent, % at 10 µM. CHO ClC-1-YFP, iodide influx fluorescence quench; iodide control reads 0, buffer control 100. 2,300 tested, under 10 active;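 active = duplicate-mean ratio percent above the mean of iodide-only control wells, which defines zero, plus 5 of their SD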;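 also: higher percent means stronger block of ClC-1 iodide influx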
# Target sequence (P35524 whole entry, looked up): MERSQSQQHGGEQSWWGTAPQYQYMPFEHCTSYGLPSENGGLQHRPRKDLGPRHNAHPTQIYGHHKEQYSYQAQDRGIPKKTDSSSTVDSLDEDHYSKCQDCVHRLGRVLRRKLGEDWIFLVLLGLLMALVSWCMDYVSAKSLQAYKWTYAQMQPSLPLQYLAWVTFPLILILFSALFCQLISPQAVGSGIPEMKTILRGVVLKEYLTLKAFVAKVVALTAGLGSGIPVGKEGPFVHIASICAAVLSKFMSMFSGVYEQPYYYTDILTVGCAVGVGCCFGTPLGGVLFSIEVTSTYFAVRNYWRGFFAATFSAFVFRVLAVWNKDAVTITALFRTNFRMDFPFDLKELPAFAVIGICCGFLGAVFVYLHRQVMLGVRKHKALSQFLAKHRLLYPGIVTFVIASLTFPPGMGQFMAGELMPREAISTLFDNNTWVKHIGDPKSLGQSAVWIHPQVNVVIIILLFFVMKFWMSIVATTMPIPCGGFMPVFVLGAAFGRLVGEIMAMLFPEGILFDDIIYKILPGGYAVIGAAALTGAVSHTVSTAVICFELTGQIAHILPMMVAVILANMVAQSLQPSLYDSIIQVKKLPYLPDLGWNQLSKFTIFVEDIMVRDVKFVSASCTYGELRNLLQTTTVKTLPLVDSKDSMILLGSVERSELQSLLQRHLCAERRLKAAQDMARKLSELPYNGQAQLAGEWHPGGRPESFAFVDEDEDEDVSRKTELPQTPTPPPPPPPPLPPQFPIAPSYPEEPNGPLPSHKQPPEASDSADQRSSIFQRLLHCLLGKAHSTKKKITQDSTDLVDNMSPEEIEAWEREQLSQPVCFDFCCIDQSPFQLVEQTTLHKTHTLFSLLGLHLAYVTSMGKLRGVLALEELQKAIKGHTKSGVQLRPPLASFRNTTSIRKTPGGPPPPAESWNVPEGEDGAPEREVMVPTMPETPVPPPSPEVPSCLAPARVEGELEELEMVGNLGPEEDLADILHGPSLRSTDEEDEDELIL
# An asterisk follows results filed as active; i = inactive; x = no result shown. An excerpt weighted towards active compounds, which were near 1.5% of everything screened.
SMILES,iPSC survival up,TMEM16A inh,ANO1 activ,ABCB6 inh MLPCN,DAGLB inhibitor,TMEM16A reconf,HEK293 Ca mobil,Parental YFP cnt,ClC-1 inh
Cc1nc(C)c(-c2csc(Nc3ccccn3)n2)s1,0,25*,i,102,-1,28%*,i,-1.1,-6
CNc1ccccc1C(C)(C)c1cc(-c2cccc(OC)c2)no1,-1,25*,i,i,x,23%*,i,-0.85,-4
S=C(Nc1ccccc1Cl)Nc1ccc(Cl)cc1Cl,-3,i,i,100,-3,x,x,x,x
CC(c1ccco1)N(C(=O)c1ccccc1NS(=O)(=O)c1ccc(Cl)c([N+](=O)[O-])c1)c1ccccn1 (stereo unspecified),2,100*,i,100,11,26%*,i,-0.91,-22
O=C(Nc1cccc(C(F)(F)F)c1)c1ccc(Cn2cc(Br)cn2)o1,2,100*,i,94,-5,49%*,i,-1.1,-12
O=C(NNC1=C(C(=O)C(F)(F)F)CCC1)c1ccc(Cl)cc1,-4,25*,i,99,-18,24%*,i,-0.88,-12
CCOc1ccc(NC(=O)CN(C)C(=O)c2cccnc2SC)cc1OCC,0,i,i,103,0,x,x,x,x
O=C(C1CCCCN1S(=O)(=O)c1ccccc1)N1CCN(Cc2ccccc2)CC1 (stereo unspecified),-1,25*,i,96,3,i,i,-1.1,-4
CCc1ccc2c(CN(CC)Cc3nc4ccccc4c(=O)[nH]3)cc(=O)oc2c1,-4,25*,i,111,2,i,i,-0.93,1
COc1ccc(Cl)cc1NC(=O)C/C(C)=N/NC(=O)COc1ccc(C)cc1,0,i,i,99,-4,x,x,x,x
CCOC(=O)[C@]12CCCC=C1N(Cc1ccc3c(c1)OCO3)C(=O)[C@H](CC(=O)NCC13CC4CC(CC(C4)C1)C3)C2,-1,x,x,98,x,x,x,x,x
COc1cccc(-c2c(C(=O)N/N=C/c3ccncc3)nnn2-c2nonc2N)c1,0,i,i,100,-1,x,x,x,x
Cc1csc(-c2cc(C(=O)NCc3ccc(F)cc3)n[nH]2)c1,-2,x,x,103,x,x,x,x,x
N#CCCS(=O)(=O)c1ccc(N)cc1,2,i,i,99,-1,x,x,x,x
COc1ccc(NC(=O)c2cc(-c3cc(C)cc(C)c3O)n[nH]2)cc1Cl,9,100*,i,92,0,i,i,-1.1,1
COc1ccc2nc(C)cc(N/N=C/c3ccccc3)c2c1,-1,x,i,107,0,x,x,x,x
CC(Oc1ccc(Br)cc1)c1nc2c3ccccc3nc(=S)n2[nH]1 (stereo unspecified),0,25*,i,95,4,33%*,i,-0.71,-9
CC(=O)Oc1cc(C)cc2oc(=O)cc(-c3ccccc3)c12,0,i,i,102,0,x,x,x,x
Cc1ccc(Cl)cc1N1CCN(C(=O)c2cc3c(=O)[nH]c4ccccc4c3n2C)CC1,-2,25*,i,83,2,38%*,i,-0.97,-32
COc1ccccc1CCN=C(N)NS(=O)(=O)c1ccc(C)c(C)c1,2,i,i,93,-5,x,x,x,x
COc1cc(/C=C2\Oc3cc(O)ccc3C2=O)ccc1O,-4,i,i,113,-6,x,x,x,x
N#Cc1c(-c2ccccc2)nc(SCc2cccc(Cl)c2)[nH]c1=O,0,100*,i,102,14,83%*,i,-0.99,-19
C/C(=N\NC(=O)C1(C)CC1(Br)Br)c1cccc(NC(=O)c2ccc(C)o2)c1 (stereo unspecified),0,25*,i,95,1,i,i,-1.1,-6
CC1=NN(c2ccccc2)C(=O)/C1=C\c1cn(-c2ccccc2)nc1C,8,i,i,92,1,x,x,x,x
CCOC(=O)C1=C(C)NC(C)=C(C(=O)OCC)C1C(=O)OCC(N)=O,-1,i,i,103,-1,x,x,x,x
SMILES,iPSC survival up,TMEM16A inh,ANO1 activ,ABCB6 inh MLPCN,DAGLB inhibitor,TMEM16A reconf,HEK293 Ca mobil,Parental YFP cnt,ClC-1 inh
CC(C)(C)c1ccc(C(=O)Nc2cccc3ncccc23)cc1,0,i,i,107,-4,30%*,i,-1.4,-14
O=C(NCc1ccccc1)c1cccc(COc2ccc3c(c2)CCC3)c1,-1,i,i,99,-15,x,x,x,x
CC(=O)/C(=C/Nc1ccc(Oc2ccccc2)cc1)c1ccccc1,-3,i,i,95,-9,x,x,x,x
CCCCCC(=O)N(Cc1ccccc1)c1c(N)n(CCOC)c(=O)[nH]c1=O,1,i,i,102,-3,x,x,x,x
Cc1cc(C)nc(NC(=O)c2cccs2)c1,0,i,i,83,0,x,x,x,x
C[C@@H]1CN([C@H](C)CO)C(=O)CCCn2nncc2CO[C@H]1CN(C)S(=O)(=O)c1ccc(F)cc1,0,x,x,100,0,x,x,x,x
C[C@H](CO)N1C[C@H](C)[C@@H](CN(C)Cc2cccnc2)Oc2cc(-c3cccnc3)ccc2S1(=O)=O,-2,x,x,100,1,x,x,x,x
Cc1ccc(C2=NS(=O)(=O)N(C)C(C(=O)Nc3ccc4c(c3)OCO4)=C2)cc1,-1,25*,i,99,-2,i,i,-0.98,-26
O=C(N/N=C/c1ccco1)c1cccc(NC(=O)c2ccccc2Cl)c1,0,i,i,97,0,x,x,x,x
CCOc1cc(/C=N\NC(=O)c2ccc(C)nc2)ccc1OC(=O)c1ccc(F)cc1,0,i,i,110,2,x,x,x,x
CCOc1ccc(NC(=O)C2CCC(C)(C(=O)O)C2(C)C)cc1 (stereo unspecified),3,25*,i,100,1,i,i,-1.1,-6
